Screening data (PubChem)
In the library only some 19% were active in any assay of this set; here they are far more common.
KB-V1 cytotox – kills drug-selected multidrug resistant KB-V1 cells; KB-V1 MDR cells viability, CellTiter-Glo, 72 h; Potency, µM (top dose mostly 46.1 µM), hits mostly cytotoxic; 3.4% of 400,000 active; AID 1347076; further: nearly all actives have a fitted effect of over 60% in size
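Drug-selected KB-V1 cells, grown in DMEM lacking phenol red with 10% FBS, receive compound titrations; after three days at 37 degrees C, surviving cell ATP is quantified by CellTiter-Glo luminescence and responses normalized and curve-fitted.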
HT1080NT lethal – kills 2HG-producing HT-1080-NT fibrosarcoma cells; HT-1080-NT fibrosarcoma viability, CellTiter-Glo ATP luminescence, 48 h; Potency, µM (doses to about 46.1 µM), for the others: at the highest dose activity, negative = less viability, most hits filed as cytotoxic; 1.6% of 360,000 active; AID 686970;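 further: NT is the 2HG producing partner of a matched IDH1 knockdown line; 0% = DMSO-treated cells and -100% = media-only wells without cells; nearly all actives have a fitted effect of over 55% in size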
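Compounds were tested in concentration-response format on HT-1080-NT cells for 48 hours at 37 degrees C. Cell viability came from CellTiter-Glo luminescence; curves were classified by r2, response magnitude and activity.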
HT1080 IDH1KD tx – kills HT-1080 cells with IDH1 knockdown; AID 686971; Potency, µM (titrated, usually from 46.1 µM), for inactives: at the top dose activity, negative = toxicity, usual class: cytotoxic; HT-1080 IDH1 knockdown viability, ATP luminescence, 48 h; 2% of 360,000 active;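 further: 0% = DMSO wells and -100% = cell-free medium wells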
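Cytotoxicity counter-line: IDH1KD HT-1080, 48 h, CellTiter-Glo. Curves classed by r2, magnitude and activity.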
KB-3-1 tox – KB-3-1 parental cell cytotoxicity | KB-3-1 viability, CellTiter-Glo ATP luminescence, 72 h | Potency, µM (highest dose often 46.1 µM), most hits filed as cytotoxic | 1.4% of 400,000 active; further: nearly all actives have a fitted effect of over 60% in size
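Cytotoxicity in the drug-sensitive parental line KB-3-1 was scored as loss of CellTiter-Glo luminescence following 72 h incubation with compound. Values come from curve fitting of normalized concentration-response data.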
TDP1 cell noCPT – qHTS for Inhibitors of human tyrosyl-DNA phosphodiesterase 1 (TDP1): qHTS in cells in absence of CPT | DT40 Tdp1-/- hTDP1 cells, no CPT, ATP luminescence, 48 h | Potency, µM (top dose mostly 46.2 µM), without a hit: at the top dose activity change, negative = growth inhibition, actives largely listed as inhibitors | 15% of 420,000 active | AID 686978, 2013; further: nearly all actives have a fitted effect of over 55% in size
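Growth of hTDP1-complemented DT40 Tdp1-knockout cells is measured by ATP luminescence after at least 48 hr compound exposure at 37 °C, with DMSO substituting for the 20 nM CPT used in the parallel screen.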
TDP1 cell CPT – DT40-hTDP1 cell growth loss with CPT; chicken DT40 Tdp1-/-;hTDP1 cells + 20 nM CPT, ATP luminescence, 48 h; Potency, µM (top dose mostly 46.2 µM), without a hit: at the highest dose activity change, negative = growth inhibition, hits mostly inhibitors; 12% of 420,000 active; further: nearly all actives have a fitted effect of over 55% in size
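Cell growth measured by CellTiter-Glo luminescence after a minimum 48 h, 37 C compound exposure with 20 nM CPT in Tdp1-knockout DT40 cells stably expressing hTDP1, seeded 400/well; qHTS titration format.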
Active calls of the source: *; i = inactive; ? = inconclusive; . = no result given; ! = repeats disagree; [ ] = dose if it differs, or a comment. The call rests on the fitted dose curve; in most records, active means well fitted curve in the direction sought with a large enough effect; inconclusive means small, poorly fitted or top-dose-only effect, or another doubt; inactive means no such curve, though single readings can be large; an effect the other way counts as inactive or inconclusive. Unless noted, on the % scale 0 is the no-effect control and ±100 the full control effect; potency means the concentration at half of the fitted maximal effect.

SMILES	KB-V1 cytotox	HT1080NT lethal	HT1080 IDH1KD tx	KB-3-1 tox	TDP1 cell noCPT	TDP1 cell CPT
COc1ccc(-c2cc(C(F)(F)F)n3nc(C(N)=O)cc3n2)cc1	i	23%	19%	i	-14%	1%
Cc1cc(C)c2c(SC(C)C)nc(N)nc2n1	i	3%	-5%	i	18µM*	?
Cc1cccc(OCc2nnc(SCc3cc(=O)[nH]c4ccccc34)n2-c2ccccc2)c1	18µM*	2%	-15%	i	-16%	?
O=C(N/N=C\c1cccc(OC(=O)c2ccco2)c1)c1ccc2c(c1)OCO2	i	-9%	-16%	i	?	?
COc1cc(-c2cnc3c(NC=O)cc(-c4cccc(C(F)(F)F)c4)cn23)cc(OC)c1OC	23µM*	?	?	?	5.2µM*	5.8µM*
COc1cc(/C=C/c2ccnc3ccccc23)ccc1N(C)C	?	.	.	?	2.2µM*	2µM*
COc1ccccc1S(=O)(=O)Cc1ccc(C(=O)N2CCN(c3cc(Cl)ccc3C)CC2)o1	18µM*	.	.	?	8.2µM*	?
O=C(Nc1ccccc1)c1cccc(S(=O)(=O)Nc2cccc(F)c2)c1	i	.	.	i	26µM*	?
CCc1ccc(-n2nc(C)c3c(C(=O)Nc4ccc(Cl)cc4)cc(C)nc32)cc1	i	.	.	i	13µM*	?
Cn1c(SCc2cc(=O)n3cc(Br)ccc3n2)nnc1C1COc2ccccc2O1 (stereo unspecified)	12µM*	0%	9%	i	?	-20%
COc1ccc(CN2C(=O)C(C)Oc3ccccc32)cc1 (stereo unspecified)	i	-5%	0%	i	?	-1%
O=C(Cn1cnc2c(OCc3ccccc3)ncnc21)NCc1ccccc1	i	?	?	i	16µM*	?
CCOC(=O)c1ccccc1NC(=O)Cn1c(=O)n(Cc2nc(-c3ccccc3)no2)c(=O)c2ccccc21	i	.	.	i	-29%	-26%
CC(C)(C)c1cc(C(=O)NNC(=O)Nc2cccc(Cl)c2)n(Cc2ccccc2)n1	i	1%	-7%	i	?	?
COc1ccc(NC(=O)Nc2cccc3c2O[C@H](CN(C)C(=O)Nc2ccc(C(F)(F)F)cc2)[C@@H](C)CN([C@H](C)CO)C3=O)cc1	?	-16%	-19%	i	16µM*	26µM*
Cc1ccc(CNC(C)(C)CO)cc1	i	-10%	-4%	i	?	-3%
COc1ccc(-c2cc(=Nc3ccc(C)cc3)c3ccccc3o2)cc1	i	?	?	i	?	?
Cc1ccc(OC(C)c2nnc(N)s2)cc1Cl (stereo unspecified)	?	0%	-19%	?	?	21µM*
CC(C)(C)NC(=O)COC(=O)c1c2c(nc3ccccc13)CCC2	?	-15%	-17%	i	9.2µM*	?
CC[C@H](C)[C@H]1O[C@]2(CC[C@@H]1C)C[C@@H]1C[C@@H](C/C=C(\C)[C@@H](O[C@H]3C[C@H](OC)[C@@H](O[C@H]4C[C@H](OC)[C@@H](O)[C@H](C)O4)[C@H](C)O3)[C@@H](C)/C=C/C=C3\CO[C@@H]4[C@H](O)C(C)=C[C@@H](C(=O)O1)[C@]34O)O2	.	.	.	.	?	11µM*
C[C@]12C(=O)N(c3ccc(Cl)cc3)C(=O)N1[C@@H]1c3ccccc3OC[C@@H]1[C@H]2c1ccccc1	i	0%	-1%	i	23µM*	?
CNc1nc(-c2ccc3c(c2)CCN3C(=O)c2cccc(F)c2)cs1	i	?	?	15µM*	21µM*	23µM*
COc1ccc(NC(=O)CSc2nc3ccccc3n2CC(=O)N2CCCC(C)C2)cc1 (stereo unspecified)	i	.	.	i	21µM*	?
Cc1cccc(OCCC(=O)NO)c1	.	?	-14%	.	10µM*	10µM*
COc1ccccc1NC(NC(=O)c1cccnc1)C(Cl)(Cl)Cl (stereo unspecified)	i	-20%	4%	i	2%	?
SMILES	KB-V1 cytotox	HT1080NT lethal	HT1080 IDH1KD tx	KB-3-1 tox	TDP1 cell noCPT	TDP1 cell CPT
Cc1nnc(C)n1/N=C/c1c(O)ccc2ccccc12	?	-8%	1%	i	-20%	21%
C[C@H](CO)N1C[C@H](C)[C@H](CN(C)Cc2ccncc2)Oc2ncc(Br)cc2C1=O	i	20%	10%	i	-1%	4%
Cc1cc(=O)n(Cc2cccc(Br)c2)c2c1c(C)nn2-c1ccccc1	?	.	.	i	-9%	-22%
CCN(CC)S(=O)(=O)c1csc(C(=O)NCc2ccccc2)c1	21µM*	-3%	-1%	i	?	-33%
CC1(C)CCC(NC(=O)[C@@H](N)CCC(=O)O)CC1	.	.	.	.	2%	2%
Cc1ccc2[nH]c(=O)c(CN(Cc3nnnn3C3CCCC3)C3CCCCC3)cc2c1	i	1%	-6%	i	-9%	-12%
O=C1CNC(=S)N1c1nc(-c2ccccc2)cs1	i	2%	-3%	i	-10%	-5%
COc1ccccc1CCNC(=O)C1(c2cccs2)CCOCC1	i	.	.	i	?	?
CN(C)c1cccc(C(=O)Nc2nnc(Cc3ccccc3)s2)c1	?	-20%	-4%	i	?	?
Cc1ccc(S(=O)(=O)n2nccc2-c2c(-c3ccc(Cl)cc3)noc2C)cc1	?	-30%	?	i	16µM*	?
CCN(CC)S(=O)(=O)c1ccc2oc(SCC(=O)Nc3cc(C)on3)nc2c1	3.7µM*	-3%	?	?	0.73µM*	0.65µM*
CC1CCc2cc(F)ccc2N1C(=O)CSc1nnc2c(n1)[nH]c1ccccc12 (stereo unspecified)	16µM*	-1%	?	i	?	?
COc1ccc(C(CNC(=O)c2oc3ccc(Cl)cc3c2C)N2CCCCC2)cc1 (stereo unspecified)	i	1%	1%	i	23µM*	16µM*
CC(=O)[C@H]1CC[C@H]2[C@@H]3CC=C4C[C@@H](O)CC[C@]4(C)[C@H]3CC[C@]12C	?	29%	4%	?	?	?
Clc1ccc(-c2noc3ncnc(NC4CCCCC4)c23)cc1	i	.	.	i	-19%	3%
